The source of these data is PubChem BioAssay (Tox21).

Assay [1] in a line: qHTS assay for small molecule agonists of the p53 signaling pathway (AID 651631; calls by dose curve; also: nearly all actives have a fitted effect of over 15% in size; also: potency is read from the fitted curve at half-maximal effect). The method in brief: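 HCT-116 p53RE-bla reporter line, 16 h compound treatment at 37 °C, then fluorescence after 2 h with B/G FRET substrate.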
In general terms: qHTS replaces the single test concentration by a dilution series.

Assay [2] is described as follows: qHTS assay for small molecules that induce genotoxicity in human embryonic kidney cells expressing luciferase-tagged ATAD5 (AID 651632). Also: % is scaled to controls: 0 for no effect and ±100 for the full control effect; nearly all actives have a fitted effect of over 15% in size. The gist of the method: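 Genotoxicity read-out via ATAD5-luciferase: HEK293T cells, 16 hr compound incubation at 37C, Amplite detection.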
Assay [3] is described as follows: qHTS assay for small molecule agonists of the p53 signaling pathway - cell viability (AID 651633; calls by dose curve; also: nearly all actives have a fitted effect of over 30% in size; also: potency is read from the fitted curve at half-maximal effect). The method in brief:
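Viability counter-read: CellTiter-Glo luminescence (30 min, room temperature) in the same p53RE-bla plates. These plates had been exposed to compounds for 16 h at 37 C.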

Assay [4] is described as follows: qHTS assay for small molecules that induce genotoxicity in human embryonic kidney cells expressing luciferase-tagged ATAD5 - cell viability (AID 651634; calls by dose curve; also: nearly all actives have a fitted effect of over 25% in size; also: potency is read from the fitted curve at half-maximal effect). The method in brief: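 Live-cell protease activity (CellTiter-Fluor, fluorescence) indicates viability. HEK293T cells with luciferase-tagged ATAD5; 15.5 hr compound treatment at 37C.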
Assay [5] in a line: qHTS assay for small molecule disruptors of the mitochondrial membrane potential - cell viability (AID 720634; calls by dose curve;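 also: human HepG2 liver cancer cells; series mostly up to about 83 µM; % is scaled to controls: 0 for no effect and ±100 for the full control effect; nearly all actives have a fitted effect of over 20% in size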). The method in brief: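 Human hepatoma HepG2 cells were treated for 1 hr with test chemicals, then given m-MPI dye and CellTiter-Glo. Cell viability reflects luminescence proportional to cellular ATP.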
Assay [6] is described as follows: qHTS assay to test for compound auto fluorescence at 590 nm (red) in HepG2 cells (AID 720674). Also: % is scaled to controls: 0 for no effect and ±100 for the full control effect. The gist of the method: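 We screened compounds on adherent HepG2 cells, incubating them for an hour at 37 C in 5% CO2 before reading emission at 590 nm under 540 nm excitation; values reflect equivalence to Rose Bengal sodium fluorescence.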
The nature of assay [7]: qHTS assay to test for compound auto fluorescence at 535 nm (green) in HepG2 cells (AID 720675). Also: % is scaled to controls: 0 for no effect and ±100 for the full control effect.
Assay [8] can be described thus: qHTS assay to test for compound auto fluorescence at 460 nm (blue) in HEK293 cells (AID 720678). Also: % is scaled to controls: 0 for no effect and ±100 for the full control effect. The gist of the method: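 HEK293 cells (2,000 per well, medium with 10% dialyzed FBS) attached for 4-5 hr at 37C, then received compound and stood overnight at 37C, 5% CO2. Blue fluorescence was read at Ex/Em 405/460 nm and expressed relative to triamterene.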
Assay [9] can be described thus: qHTS assay to test for compound auto fluorescence at 590 nm (red) in HEK293 cells (AID 720679). Also: % is scaled to controls: 0 for no effect and ±100 for the full control effect. The gist of the method:
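HEK293 cells (2,000/well, medium with 10% dialyzed FBS) attached for 4-5 hr at 37C, received 23 nL compound and were incubated overnight at 37C, 5% CO2. Red fluorescence was then read at 540/590nm Ex/Em, referenced to Rose Bengal sodium.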

Assay [10] in a line: qHTS assay to test for compound auto fluorescence at 535 nm (green) in HEK293 cells (AID 720680). Also: % is scaled to controls: 0 for no effect and ±100 for the full control effect.
Assay [11] can be described thus: qHTS assay to test for compound auto fluorescence at 460 nm (blue) in HEK293 cell free culture (AID 720681). Also: % is scaled to controls: 0 for no effect and ±100 for the full control effect. The gist of the method: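 Blue fluorescence (Ex 405/Em 460 nm, triamterene-equivalent) was read immediately after pin transfer of compound or DMSO into medium (DMEM, 10% FBS) without cells.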
The nature of assay [12]: qHTS assay to test for compound auto fluorescence at 535 nm (green) in HEK293 cell free culture (AID 720682). Also: % is scaled to controls: 0 for no effect and ±100 for the full control effect. The gist of the method:
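Steps: dispense DMEM/10% FBS into empty wells; pin in compound or DMSO; measure fluorescence at 485/535 nm. Values are fluorescein equivalents.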

Assay [13] in a line: qHTS assay to test for compound auto fluorescence at 590 nm (red) in HEK293 cell free culture (AID 720683). Also: % is scaled to controls: 0 for no effect and ±100 for the full control effect. The gist of the method: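 Red-channel autofluorescence of compounds in culture medium (DMEM, 10% FBS), no cells, measured at 540/590 nm. Rose Bengal sodium is the reference fluorophore for equivalence.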
The nature of assay [14]: qHTS assay to test for compound auto fluorescence at 590 nm (red) in HepG2 cell free culture (AID 720684). Also: % is scaled to controls: 0 for no effect and ±100 for the full control effect. The gist of the method: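 Plate contents were MEM with 10% FBS plus test compound or DMSO, no cells. Fluorescence was recorded with 540 nm excitation and 590 nm emission.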
Assay [15] in a line: qHTS assay to test for compound auto fluorescence at 535 nm (green) in HepG2 cell free culture (AID 720686). Also: % is scaled to controls: 0 for no effect and ±100 for the full control effect.
A short description of assay [16]: qHTS assay to test for compound auto fluorescence at 460 nm (blue) in HepG2 cells (AID 720687). Also: % is scaled to controls: 0 for no effect and ±100 for the full control effect. The gist of the method:
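Blue-channel autofluorescence (Ex/Em 405/460 nm, triamterene-equivalent) was measured after 1 hr compound exposure at 37 C, 5% CO2. Cells were HepG2, plated overnight at 37 C in MEM plus 10% FBS.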

The nature of assay [17]: qHTS assay for small molecule disruptors of the mitochondrial membrane potential (AID 720635). Also: potency is read from the fitted curve at half-maximal effect. The method in brief:
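Mitochondrial membrane potential tracked with Mito-MPS dye, red aggregates (ex 540/em 590 nm) against green monomers (ex 490/em 535 nm). Compound treatment 1 hr at 37C, dye 30 min in HepG2.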

Assay [18] is described as follows: qHTS assay to test for compound auto fluorescence at 460 nm (blue) in HepG2 cell free culture (AID 720685). Also: % is scaled to controls: 0 for no effect and ±100 for the full control effect. The gist of the method:
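Compound (23 nL) or DMSO pinned into cell-free MEM with 10% FBS; blue fluorescence read at 405/460 nm excitation/emission, expressed as auto-fluorescence equivalency to triamterene.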

The target in assay [19] is Glucocorticoid receptor (Homo sapiens) (UniProt P04150). The assay is described as follows: qHTS assay to identify small molecule antagonists of the glucocorticoid receptor (GR) signaling pathway (AID 720692; active = well fitted inhibition curve with a large enough effect in the signal ratio in the repeat runs, not every such curve was filed as active; the % refers to the signal ratio; also: potency is read from the fitted curve at half-maximal effect). The gist of the method: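 Fluorescence from cleaved LiveBLAzer B/G FRET substrate reports GRE-driven beta-lactamase in HeLa cells; compounds are tested against 5 nM dexamethasone (final) over 18 h at 37 C, substrate incubation 2 h at room temperature.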
Sequence of Glucocorticoid receptor (Homo sapiens) (P04150 whole entry, looked up): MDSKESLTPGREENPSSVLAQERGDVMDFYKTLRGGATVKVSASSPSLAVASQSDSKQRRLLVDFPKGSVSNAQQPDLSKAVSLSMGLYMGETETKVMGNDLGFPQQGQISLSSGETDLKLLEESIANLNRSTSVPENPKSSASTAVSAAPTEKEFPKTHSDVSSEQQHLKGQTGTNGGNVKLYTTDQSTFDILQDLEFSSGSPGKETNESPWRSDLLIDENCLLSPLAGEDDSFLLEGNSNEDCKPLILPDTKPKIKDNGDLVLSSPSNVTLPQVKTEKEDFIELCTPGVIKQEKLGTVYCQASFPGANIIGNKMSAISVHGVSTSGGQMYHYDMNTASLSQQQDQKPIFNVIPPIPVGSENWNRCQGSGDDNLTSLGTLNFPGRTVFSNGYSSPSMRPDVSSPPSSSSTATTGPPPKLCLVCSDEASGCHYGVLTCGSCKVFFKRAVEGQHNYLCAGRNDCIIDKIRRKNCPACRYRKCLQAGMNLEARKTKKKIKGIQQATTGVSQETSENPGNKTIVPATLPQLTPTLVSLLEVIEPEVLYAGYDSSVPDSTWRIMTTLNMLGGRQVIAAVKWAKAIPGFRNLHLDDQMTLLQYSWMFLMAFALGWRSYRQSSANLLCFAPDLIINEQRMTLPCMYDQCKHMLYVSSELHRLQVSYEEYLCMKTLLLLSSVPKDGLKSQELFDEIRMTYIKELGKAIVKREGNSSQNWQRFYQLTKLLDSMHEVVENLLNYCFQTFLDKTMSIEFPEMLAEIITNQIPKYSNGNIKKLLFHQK

The target is the same in assay [20]. The assay is described as follows: qHTS assay to identify small molecule agonists of the glucocorticoid receptor (GR) signaling pathway (AID 720691; active = well fitted activation curve with a large enough effect in the signal ratio in the repeat runs, not every such curve was filed as active; the % refers to the signal ratio; also: % is scaled to controls: 0 for no effect and ±100 for the full control effect). The method in brief:
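Beta-lactamase reporter activity, read as fluorescence intensity, was measured in GR-bla HeLa cells exposed to compounds for 18 h at 37 C and then loaded with LiveBLAzer B/G FRET substrate for 2 h at room temperature.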

Each structure is given as a SMILES string. Unmarked numbers belong to inactive results. Inconclusive results are not listed. Calls of active or inactive are those of the source. Unless noted, calls follow the shape of the dose curve; as a rule, active = well fitted curve in the direction sought with a large enough effect in the repeat runs; inconclusive = weak or mixed curves; inactive = no such curve, though single readings can be large; an effect the other way counts as inactive or inconclusive.

As for `N#[N+]c1ccc2c(S(=O)(=O)[O-])cccc2c1O`, the Potency result in assay [1], in assay [2], in assay [3], in assay [4], in [5] and in [8] was “inactive” in each case. In addition, the Potency entry in assay [11] and in assay [16] was “inactive” in each case. For the same compound, the outcome in assay [6], in assay [7], in assay [9], in assay [10], in [12] and in assay [13] was inactive. The compound was called inactive in [14] and in assay [15].
On to `CCOC(=O)c1ccccc1C(=C1C=C(Br)C(=O)C(Br)=C1)c1cc(Br)c(O)c(Br)c1`, for which the Potency was 7.24 µM (active) in assay [1], 7.24 µM (active) in [3], 20.4 µM (active) in assay [17] and 4.61 µM (active) in assay [19]. In addition, the Potency entry in assay [2], in assay [5], in [11], in assay [18] and in [16] was “inactive” throughout. The result in [6], in assay [7], in assay [9], in assay [13], in assay [14] and in [15] was inactive.
In the case of `O=C(Cn1ccnc1[N+](=O)[O-])NCCO`, the Potency result in assay [1], in [2], in assay [3], in assay [4], in assay [5] and in [8] was “inactive” in each case. In addition, the Potency result in assay [11], in assay [18] and in [16] was “inactive” each time. For the same compound, the call in assay [6], in [7], in assay [9], in assay [10], in [12] and in [13] was inactive. The compound was classed as inactive in [14] and in [15].
Take `O=c1[nH]c2ccc(Cl)cc2o1`: the Potency result in assay [1], in [2], in assay [3], in assay [4], in assay [5] and in [8] was “inactive” throughout. The Potency entry in [11], in [18] and in assay [16] was “inactive” throughout. Moreover, the call in assay [6], in assay [7], in assay [9], in [10], in assay [12] and in assay [13] was inactive. For the same compound, the call in assay [14] and in assay [15] was inactive.
With `COc1cc(N)c(Cl)cc1C(=O)NC1CCN(CCCOc2ccc(F)cc2)CC1OC` (stereo not given), the Potency entry in assay [1], in assay [2], in assay [3], in [4], in [5] and in assay [20] was “inactive” throughout. The Potency result in assay [19] was “inactive”. In addition, the fluorescence, relative to Rose Bengal in assay [6] is 0.956% [at 18.6 µM]. For the same compound, the figures for the fluorescence, % of fluorescein control in assay [7] and in assay [15] were -0.0882% [at 18.6 µM] and -0.0661% [at 18.6 µM], respectively. In addition, the fluorescence, % of triamterene in [8] was -0.493% [at 18.6 µM]. The fluorescence, % of fluorescent control was 0.102% [at 18.6 µM] in [9]; -0.0155% [at 18.6 µM] in assay [11]; 0.142% [at 18.6 µM] in assay [13]; -0.0728% [at 18.6 µM] in assay [18]; 0.156% [at 18.6 µM] in [16]. The activity change in assay [12] was 0.0082% [at 18.6 µM]. Also, the fluorescence, % of Rose Bengal in assay [14] was -0.186% [at 18.6 µM].
Turning to `O=C1NC(=O)c2cc([N+](=O)[O-])ccc21`, the Potency result in assay [1], in [2], in [3], in [4], in assay [5] and in [11] was “inactive” in each case. Moreover, the Potency result in [18], in assay [16] and in [20] was “inactive” each time. Further, the call in assay [7], in assay [9], in assay [10], in [12], in assay [13] and in assay [14] was inactive. The outcome in assay [15] was inactive.
Consider `CC(C)COCC(CN(Cc1ccccc1)c1ccccc1)N1CCCC1` (stereo not given), for which the Potency is 13.3 µM (active) in assay [1], 11.9 µM (active) in assay [3] and 9.44 µM (active) in [4]. Also, the Potency entry in assay [2], in [8], in [11], in [18], in assay [16] and in assay [20] was “inactive” in each case. For the same compound, the result in [6], in [7], in [9], in [10], in assay [13] and in assay [14] was inactive. Moreover, the result in assay [15] was inactive.
